D2 antagonist = antagonists of human D2 dopamine receptor | P14416 | HEK293 TREx D2 cells, calcium flux, dopamine EC80 | inhibition, % at 10 µM | hit rate 2% among 340,000; in the data active means inhibition above about 30%; inactive means below that, where a call was filed
Target sequence (P14416 whole entry, looked up): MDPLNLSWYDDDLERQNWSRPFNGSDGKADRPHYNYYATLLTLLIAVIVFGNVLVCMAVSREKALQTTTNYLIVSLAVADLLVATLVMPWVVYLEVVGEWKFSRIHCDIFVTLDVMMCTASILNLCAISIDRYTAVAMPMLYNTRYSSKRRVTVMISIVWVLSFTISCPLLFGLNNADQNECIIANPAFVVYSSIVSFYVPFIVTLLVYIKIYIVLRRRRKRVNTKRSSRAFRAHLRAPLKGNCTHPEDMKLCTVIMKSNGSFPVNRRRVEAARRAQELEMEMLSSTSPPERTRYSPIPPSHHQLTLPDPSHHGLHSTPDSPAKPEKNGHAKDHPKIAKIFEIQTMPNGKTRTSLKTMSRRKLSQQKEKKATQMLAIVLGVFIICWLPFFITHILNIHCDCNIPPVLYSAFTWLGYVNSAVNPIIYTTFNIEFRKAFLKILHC
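Dopamine at EC80 is the agonist stimulus; test compounds precede it by 180 s. Calcium flux read kinetically in a force-coupled, inducible HEK293 T-REx D2 cell line.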
D2 ag-1 = human D2 receptor agonism in beta-arrestin assay; hit rate 0.084% among 360,000; P14416; DiscoveRx PathHunter D2 beta-arrestin, luminescence, 90 min; 100% = 57 uM dopamine signal; AID 624465; activation, % (test concentration not listed); in the data active means activation above about 40%; inconclusive means between about 15% and that limit
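DiscoveRx PathHunter D2 beta-arrestin cells (2,100/well) attached overnight, then compound-stimulated 90 min at 37 C in HBSS/10 mM HEPES/0.1% Tween-20 buffer; beta-galactosidase complementation read by luminescence after 1 h at ambient temperature. Dopamine 57 uM final (EC100) as control.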
D2 PAM-1 = positively modulates the human D2 dopamine receptor allosterically; HEK293 T-REx D2, calcium flux, EC20 dopamine potentiation; potentiation, % at 10 µM; P14416; hit rate 0.34% among 340,000; AID 485347;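 active means potentiation over 3 SD above the plate norm, cut at about 30% in these data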
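Tetracycline-induced Hek293 Trex D2 cells, force-coupled to calcium, loaded with no-wash calcium dye. Compound added with 180 s kinetic read for agonism, then EC20 dopamine and a further 180 s read for potentiation.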
D2 PAM-2 = potentiates the human D2 dopamine receptor allosterically; hit rate 0.23% among 360,000; DiscoveRx D2 beta-arrestin cells, luminescence, 90 min; 100% = 57 uM dopamine signal; potentiation, % (no concentration beside the values); in the data active means potentiation above about 50%; inconclusive means mostly about 30% to 49%
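PathHunter D2 cells, attached overnight at 37 deg C, received compound in DMSO plus dopamine at EC20 (50 nM final) for 90 min at 37 deg C. Beta-arrestin recruitment was read as luminescence after 1 h with detection reagent at ambient temperature.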
D2 ag-2 = activates the human D2 dopamine receptor; P14416; HEK293 T-REx D2 cells, calcium flux agonist mode; activation, % at 2 µM; hit rate 0.53% among 340,000; AID 485358;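 active means activation over 3 SD above normal in the single-dose calcium agonist read, cut at about 30% in these data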
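Tetracycline-induced HEK293 T-REx cells with force-coupled D2 receptor, plated overnight at 30 C, loaded with no-wash calcium dye. After a 10 s baseline, compound was pin-added and calcium flux read kinetically for 180 s; calcium rises flagged agonists.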
Numbers stand for hits; i = inactive; ? = inconclusive; nt = no result given; ! = not confirmed by another sample. A selection: hits, their analogues and other compounds. The true share with any hit is near 2.4%.

SMILES	D2 antagonist	D2 ag-1	D2 PAM-1	D2 PAM-2	D2 ag-2
C(/C=C/c1ccccc1)=N/N1CCN(c2ccccc2)CC1	i	i	i	i	i
Cc1ccccc1-n1nnnc1Sc1nnnn1-c1ccccc1	i	i	i	i	i
Nc1cccc(N2C(=O)c3cccc4c(N)ccc(c34)C2=O)c1	i	i	i	i	49
c1ccc2c(c1)CCN(CCCNc1nc3ccccc3n3cnnc13)C2	70	i	i	i	i
CCOC(=O)N1CCC(N(CCOC)C(=O)Nc2ccc(Cl)cc2)CC1	i	i	i	i	i
CC(C)(C)Cn1c(=O)[nH]c(=O)c2cc([N+](=O)[O-])cnc21	35	i	i	i	i
COc1ccc(Cl)cc1NC(=O)C1CCN(C(=O)C2CC(=O)N(c3ccc(C)cc3)C2)CC1 (configuration not stated)	37	i	i	i	i
COc1ccccc1N1CCN(CC(=O)c2c(C)[nH]c3cc(C)ccc23)CC1	64	i	i	i	i
Cc1ccc(C)c(S(=O)(=O)N2CCN(C(=O)CCNS(=O)(=O)c3ccc(C)c(C)c3)CC2)c1	i	i	32	i	i
CN(CC(=O)Nc1ccc(F)c(F)c1F)C(=O)Cc1ccc2c(c1)OCCO2	35	i	i	i	i
CN(C)c1ccc2c3c(cccc13)C(=O)N(c1ccccc1)C2=O	i	nt	i	nt	i
CC(C(=O)NCc1ccccc1)n1ccc2cc(S(=O)(=O)N3CCCC3)ccc21 (configuration not stated)	nt	nt	i	nt	i
CN1CCN(c2oc(-c3cccs3)nc2S(=O)(=O)c2ccccc2)CC1	i	i	i	i	i
COc1ccc(C(CNC(=O)C(C)(C)Oc2ccc(Cl)cc2)N2CCCCC2)cc1 (configuration not stated)	86	i	i	i	i
COc1cc2c(cc1OC)CN(C(=O)CSc1nc(C)cc(C)c1C#N)CC2	i	i	34	i	i
CC1CCC(=NNC(=O)Cc2ccccc2)CC1 (configuration not stated)	43.5	i	i	i	i
Cc1cc(NC(=O)CCS(=O)(=O)c2nc(-c3ccccc3)cc(C(F)(F)F)n2)no1	i	i	38	i	i
Cc1ccc(NC(=O)NCCN2CCCCC2)cc1Cl	i	i	i	i	i
O=C(Nc1c(C(=O)N2CCCCC2)cnn1-c1ccccc1)c1ccccc1F	i	i	i	i	i
O=c1onc(-c2ccccc2Cl)n1-c1ccccc1Cl	nt	40.5	nt	58.2	nt
Cc1ccc(CNC(=O)c2ccc(N3CCCC3)c(NC(=O)Nc3ccc(F)c(Cl)c3)c2)cc1	nt	nt	i	nt	i
Cn1c(=NC(=O)COc2ccccc2)sc2cc(F)cc(F)c21	i	i	i	i	i
CCn1cc(/C=C(\NC(=O)c2cc(OC)c(OC)c(OC)c2)C(=O)NCCCn2ccnc2)c2ccccc21	nt	nt	i	nt	i
COc1ccc(NC(=O)CCS(=O)(=O)c2ccc3nc(C)sc3c2)cc1Cl	nt	nt	i	nt	i
CNCCCN1c2ccccc2CCc2ccccc21	39.1	i	i	i	i
SMILES	D2 antagonist	D2 ag-1	D2 PAM-1	D2 PAM-2	D2 ag-2
COc1cccc(C#CC2=CC(=O)CC(C)(C)C2)c1	nt	i	nt	nt	nt
CC(C)(C)NC(=O)c1ccc2c(c1)N(CC(=O)NC1CCCC1)C(=O)C(C)(C)O2	53	i	i	i	i
COc1ccc2c(c1)C1=NN(/C(C)=C/C(C)=O)C(c3ccc(F)cc3)C1CC2 (configuration not stated)	i	i	i	51	i
O=C(Nc1nc2ccccc2s1)c1cccc(S(=O)(=O)N2CCc3ccccc32)c1	nt	i	nt	i	nt
Cc1cc(-c2nnc(SCC(=O)N3C(C)CCCC3C)o2)no1 (configuration not stated)	i	i	i	i	i
Cc1oc(-c2ccc(Cl)cc2)cc1C(=O)NC1CCN(Cc2ccccc2)CC1	58	i	i	i	i
Cc1cc(NC(=O)CCCSc2nc(-c3ccco3)cc(C(F)(F)F)n2)n(-c2ccccc2)n1	i	i	33.5	i	i
Cc1ccc(N2CC(C(=O)Nc3ccc4c(c3)OCO4)CC2=O)cc1C (configuration not stated)	i	i	31	i	i
COC(=O)c1c(C(=O)OC)c2cc(C(=O)c3ccccc3)ccn2c1Cl	i	i	47.2	i	i
Cc1ccccc1C(=O)Nc1cccc(NC(=O)c2ccc(C(C)(C)C)cc2)c1	nt	nt	i	nt	i
CN(C)CC/C=C1\c2ccccc2Sc2ccc(Cl)cc21	85	i	i	i	i
CCCc1cc(C(=O)Nc2cccc(Cl)c2)no1	33	i	i	i	i
COc1cc(OC)cc(N2CCN(S(=O)(=O)c3ccc(-n4cnnn4)cc3)CC2)c1	46.3	i	i	i	i
O=C(CSc1n[nH]c(=O)[nH]c1=O)c1ccc(Cl)cc1Cl	i	i	i	i	i
CCN(CC)CCNC(=O)c1ccc(NC(=O)c2ccc(-n3cncn3)c([N+](=O)[O-])c2)cc1	nt	i	nt	i	nt
Nc1nc(Nc2ccccc2F)nc(N2CCCC2)c1[N+](=O)[O-]	i	i	i	i	i
COc1ccc(C(=O)CCN2CCN(c3ccccc3OC)CC2)cc1	i	i	i	i	i
Cc1nc(Cl)c(N=Cc2cccc([N+](=O)[O-])c2)c(Cl)n1	i	?	i	i	i
CC(C)(C)c1ccc(NC(=O)c2ccccc2)c([N+](=O)[O-])c1	i	i	33	i	i
C=CCCC(=O)N1C[C@H]2CCN(C)[C@H]2C[C@H]1c1ccc(Br)cc1	nt	i	nt	i	nt
Cc1ccc(/C=N/n2cnc3sc(C)c(C)c3c2=O)o1	i	i	47	i	i
COc1ccc(NC(=O)CSc2nc(-c3ccc(C)cc3)cc(C(F)(F)F)c2C#N)cc1	nt	i	31	i	nt
Cc1cccc(CN2C(=O)c3ccccc3Sc3ccc(C(=O)NCc4cccs4)cc32)c1	nt	nt	i	nt	i
CN(C)c1ccc(S(=O)(=O)NCC(=O)NCCC2=CCCCC2)cc1[N+](=O)[O-]	31.4	i	i	i	i
OC(C#CCN1CCCCCC1)(c1ccccc1)c1cccnc1 (configuration not stated)	58	i	i	i	i
O=C(COC(=O)c1ccc(N2CCCC2=O)cc1)c1ccccc1	i	i	i	i	i
N/C(=N\OC(=O)c1ccccc1Cl)c1cccnc1	i	i	i	96	i
